Measured values as given in PubChem BioAssay.

These compounds were tested against Tumor necrosis factor receptor superfamily member 10B (Homo sapiens) (UniProt O14763) (assay: caspase-8 TRAIL sensitization, hit retest, confirmation, cell-based, NB7+caspase-8, with/without TRAIL, luminescence panel (AID 651596)). Conditions: NB7 neuroblastoma + caspase-8, TRAIL sensitization, luminescence viability, with TRAIL, mean of runs, at 10 µM, stronger effect = higher value; in the data active = activity above about 50%; inactive = the rest.
Chain of Tumor necrosis factor receptor superfamily member 10B (Homo sapiens) (O14763 whole entry, looked up): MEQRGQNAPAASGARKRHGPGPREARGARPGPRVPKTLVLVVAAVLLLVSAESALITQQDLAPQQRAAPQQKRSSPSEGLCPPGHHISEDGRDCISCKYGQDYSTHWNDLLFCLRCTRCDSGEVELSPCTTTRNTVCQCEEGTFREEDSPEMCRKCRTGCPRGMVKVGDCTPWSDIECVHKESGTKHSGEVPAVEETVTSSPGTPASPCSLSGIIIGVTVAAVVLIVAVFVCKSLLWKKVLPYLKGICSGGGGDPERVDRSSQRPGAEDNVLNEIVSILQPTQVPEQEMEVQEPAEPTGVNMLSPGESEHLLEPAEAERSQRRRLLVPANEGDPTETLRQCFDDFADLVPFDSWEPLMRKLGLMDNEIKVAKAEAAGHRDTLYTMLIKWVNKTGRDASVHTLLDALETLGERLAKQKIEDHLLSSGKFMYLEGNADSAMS

Q: Clc1ccc(-c2nc3n(n2)Cc2ccccc2-3)cc1 was tested. Which activity did it give?
A: 65.8%

Q: With CC1CCc2nc(NC(=O)c3ccco3)sc2C1 (stereo not given) as the compound, how does the activity read?
A: 90.5%

Q: Which activity does the source give for COC(=O)c1c(NC(=O)c2nc3ccccc3s2)sc2c1CC(C)(C)NC2(C)C here?
A: 87.8%

Q: With COc1ccc(-c2cc(C(=O)N3CCCC3)no2)cc1 as the compound, how does the activity read?
A: 64.9%

Q: How did the activity turn out when Cc1cccc(NC(=S)NC(=O)c2ccc(-c3ccccc3)cc2)n1 was run?
A: 55.5%

Q: Clc1ccccc1CSc1nc2ccncc2[nH]1 was tested. Which activity did it give?
A: 79%

Q: CCN(CC)c1ccc(/C=N/NC(=O)c2ccccn2)cc1 was tested. Which activity did it give?
A: 57.3%

Q: With C[C@@H](NC(=O)c1ncn2c1c(=O)[nH]c1ccc(Br)cc12)c1ccccc1 as the compound, how does the activity read?
A: 20.2%

Q: CCCn1c(C)cc(C(=O)COC(=O)c2cc(=O)[nH]c3ccccc23)c1C was tested. Which activity did it give?
A: 61.2%

Q: Which activity does the source give for Cc1ccc(C2=NN(C(=O)CCl)C(c3ccco3)C2)o1 (stereo not given) here?
A: 98.5%

Q: How did the activity turn out when O=C(/C=C/c1ccco1)Nc1scc(-c2ccccc2)c1C(=O)O was run?
A: 51.9%

Q: How did the activity turn out when COc1ccccc1N1CCN(C2=Nc3cccc4cccc2c34)CC1 was run?
A: 63.1%

Q: With O=c1c2c(-c3ccccc3)csc2nc2c3ccccc3c(NCCN3CCOCC3)nn12 as the compound, how does the activity read?
A: 89.5%

Q: Cc1ccc(NC(=O)c2nc(S(=O)(=O)Cc3ccccc3)ncc2Cl)cc1 was tested. Which activity did it give?
A: 83.5%

Q: With COc1cc2nc(CN(C)Cc3ccc(C(C)(C)C)cc3)[nH]c(=O)c2cc1OC as the compound, how does the activity read?
A: 70.5%

Q: How did the activity turn out when COc1ccc(NC(=O)c2cccc3c2C(=O)c2ccc(-c4ccc(F)cc4OCc4ccccc4)cc2S3(=O)=O)cc1 was run?
A: 20.6%

Q: O=C(N/N=C/c1cc(O)ccc1[N+](=O)[O-])c1ccc2c(c1)OCCO2 was tested. Which activity did it give?
A: 91%

Q: COc1ccc(C(=O)Nc2ccccc2C(=O)N/N=C/c2ccccn2)cc1OC was tested. Which activity did it give?
A: 80.7%

Q: Which activity does the source give for Cc1occc1C(=O)O/N=C(\N)c1ccc(Cl)cc1 here?
A: 81.6%

Q: With Cc1ccc(N(NC(=O)C(O)(c2ccccc2)c2ccccc2)C(=O)CCl)cc1 as the compound, how does the activity read?
A: 98.5%

Q: For COc1ccc2nc(Nc3ccccc3)sc2c1, which activity is on record?
A: 49.2%

Q: Cc1cc(NC(=O)c2cc3n(n2)C(C(F)(F)F)CC(c2ccco2)N3)no1 (stereo not given) was tested. Which activity did it give?
A: -11.1%

Q: For CCCC(=O)Nc1ccc(-c2csc(N/N=C\c3ccncc3)n2)cc1, which activity is on record?
A: 61.5%

Q: How did the activity turn out when COc1cc(/C=C(/C#N)c2nc3ccccc3[nH]2)ccc1OCC(=O)Nc1ccccc1C was run?
A: 86%

Q: For Cc1ccc(CSc2nnc(-c3cccnc3)o2)cc1, which activity is on record?
A: 43.5%

Q: CCOC(=O)c1ccc(N=c2sc(C(=O)OC)cc(=O)n2-c2ccc(C(=O)OCC)cc2)cc1 was tested. Which activity did it give?
A: 67.6%

Q: For CCN1CCN(Cc2ccc(NC(=O)c3cc(NC(=O)c4cncc(-c5ccc(C#N)cc5)c4)cc(OC)c3)cc2C(F)(F)F)CC1, which activity is on record?
A: 58%

Q: For Nc1nc(N)c(-c2cccc(C(F)(F)F)c2)c(Cc2cccc(C(F)(F)F)c2)n1, which activity is on record?
A: 81.6%

Q: CCc1ccc(OCc2nc(-c3ccccn3)no2)c(Br)c1 was tested. Which activity did it give?
A: 50%

Q: Cn1c(N)c(C(=O)COC(=O)c2cc(S(=O)(=O)N3CCOCC3)ccc2F)c(=O)n(C)c1=O was tested. Which activity did it give?
A: 90.6%

Q: With Clc1nc2ccccc2cc1/C=N/Nc1nc2ccccc2[nH]1 as the compound, how does the activity read?
A: 86.2%

Q: How did the activity turn out when O=C(c1ccncc1)N(Cc1cc2ccccc2[nH]c1=O)C1CCCCC1 was run?
A: 72.5%

Q: How did the activity turn out when Cc1ccccc1-n1nnnc1Sc1nnnn1-c1ccccc1 was run?
A: 46.1%

Q: With Cc1nc(-c2ccc(C(=O)Nc3ccccc3F)cc2)cs1 as the compound, how does the activity read?
A: 81.9%

Q: Which activity does the source give for O=C(CCl)Nc1ncc(S(=O)(=O)c2ccc([N+](=O)[O-])cc2)s1 here?
A: 95.9%

Q: For COc1ccccc1-c1nc(-c2ccccn2)no1, which activity is on record?
A: 76.7%

Q: With Cn1c2c(c(=O)n(C)c1=O)C(C(F)(F)F)(C(F)(F)F)N=C(c1ccc(Cl)cc1)N2 as the compound, how does the activity read?
A: 54.8%

Q: For Cc1ccc(-c2cn3cc([N+](=O)[O-])ccc3n2)cc1, which activity is on record?
A: 50.9%

Q: Which activity does the source give for Cc1ccc(C(=O)Nc2ccc3ccccc3n2)cc1 here?
A: 58.6%

Q: How did the activity turn out when CCOc1ccc(C(=O)Nc2cc(C)c3c(=O)oc4ccccc4c3n2)cc1 was run?
A: 61.2%
